Reference: PubChem BioAssay (NCATS)
Records with an inconclusive call do not appear. A call without a number means that no potency is given here. Activity calls are given as the source filed them. Calls come from the whole dose curve; as a rule, active = well fitted cell-killing curve with a large enough effect; inconclusive = small, poorly fitted or top-dose-only effect, or effect the other way; inactive = no such curve, though single readings can be large or run the other way.

Assay: Viability qHTS for spleen associated tyrosine kinase inhibitor (SYKi) naive MV4-11 cells (AID 1963823); note: nearly all actives have a fitted effect of over 40% in size
Details: MV4-11 AML viability, CellTiter-Glo luminescence, 72 h; series mostly up to 45 µM
In short: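 SYKi-naive MV4-11 AML cells, 500 per well, were exposed to library compounds for 72 hr at 37 C, 5% CO2. Viability was then read by CellTiter-Glo luminescence after 10 min at room temperature.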
Potency is the fitted concentration of half-maximal effect.

Structure (SMILES)	Potency
COC(=O)N(C)c1c(N)nc(-c2nn(Cc3ccccc3F)c3ncccc23)nc1N	inactive
COc1ccc(NC(=O)C2C[C@H](C)CC[C@H]2C(C)C)cc1 (stereo partly specified)	inactive
COc1cccc(C(=O)N2CCN(C(=O)COc3cccc(C)c3)CC2)c1OC	inactive
CNCCC(Oc1ccc(C(F)(F)F)cc1)c1ccccc1 (stereo unspecified)	18.8 µM (active)
CCC1OC(=O)C(C)CC(C)C(=O)/C(C)=C/C(C)C(=O)/C=C/C1(C)O (stereo unspecified)	inactive
COc1ccc(-c2c(C)c(C(=O)NN3CCCCC3)nn2-c2ccc(Cl)cc2Cl)cc1	16.4 µM (active)
O=C(Nc1cnc(Cl)nc1)c1ccc(F)c(F)c1	inactive
CC1=C2C3OC(=O)C(C)C3(O)CCC2(C)CCC1 (stereo unspecified)	inactive
C[n+]1ccc(-c2c3nc(c(-c4cc[n+](C)cc4)c4ccc([nH]4)c(-c4cc[n+](C)cc4)c4nc(c(-c5cc[n+](C)cc5)c5ccc2[nH]5)C=C4)C=C3)cc1	inactive
CC(=O)[C@H]1CC[C@H]2[C@@H]3CC=C4C[C@@H](OS(=O)(=O)O)CC[C@]4(C)[C@H]3CC[C@]12C	inactive
C/C(=C\CCC(C)CCO)C(=O)O[C@@H]1[C@@H](O)[C@H](OC2OC=C(C(=O)O)C3CCC(C)(O)C23)O[C@H](CO)[C@H]1O (stereo partly specified)	inactive
COc1cc(/C=C/CO)ccc1O[C@@H]1O[C@H](CO)[C@@H](O)[C@H](O)[C@H]1O	inactive
CC1C2=CC(=O)OC2(O)CC2C1C(O)CC1C(C)(CO)CCCC21C (stereo unspecified)	inactive
CN(CCOc1ccc(C[C@H](Nc2ccccc2C(=O)c2ccccc2)C(=O)O)cc1)c1ccccn1	inactive
Nc1c(S(=O)(=O)c2ccccc2)c2nc3ccccc3nc2n1-c1ccc(F)cc1	inactive
CC(=O)OC[C@]12[C@H](OC(C)=O)[C@H](OC(=O)c3ccccc3)[C@@H]3[C@@H](OC(C)=O)[C@]1(OC3(C)C)[C@H](C)C[C@H](OC(C)=O)[C@@H]2OC(=O)c1ccccc1	inactive
